Consider 13 compounds from PubChem BioAssay (NCI).

SMILES strings stand for the structures. About 83,000 compounds went through this panel and 20% of them were active in at least one assay; those are over-represented in the sample as a whole.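 Percent growth is the endpoint: 0 to 100 indicates growth inhibition (40 means 60% inhibition), 0 means no net growth, and negative values indicate cell death.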 Unmarked numbers belong to inactive results. The source made the active and inactive calls. How the source made its calls: active means growth percent below 10; inactive means the rest.

Some test systems named below: NCI-H23 lung; NCI-H226 lung; NCI-H322M lung; HOP-62 NSCLC; NCI-H460 lung; HOP-92 NSCLC; NCI-H522 lung; A549/ATCC NSCLC; 786-0 renal; COLO 205 colon.
Common to all, as to assay: NCI-60 one-dose screen, 48 h (100 = growth as untreated, 0 = no growth, -100 = all killed)
Details in all cases: 10 µM unless noted

In the case of `C=C1C(=O)O[C@H]2[C@H]1CC/C(Cn1cc(-c3ccsc3)nn1)=C\CC[C@@]1(C)O[C@@H]21`, the growth with NCI-H23 lung is -14.9% (active); in the test with NCI-H226 lung, 7.54% (active); in the test on NCI-H322M lung it was 72.7%; with HOP-62 NSCLC, 28.4%; in the test on NCI-H460 lung, 41%; with HOP-92 NSCLC it was -72.9% (active). For the same compound, the growth in the test with NCI-H522 lung is -67.8% (active); in the test on A549/ATCC NSCLC, 13.8%; in the test on 786-0 renal, -86.7% (active); in the test with COLO 205 colon it was -61% (active).
Take `COc1cc2c3c(c(=O)oc2cc1OS(=O)(=O)c1ccc(C(F)(F)F)cc1)CCCCC3`: the growth in the test with NCI-H23 lung was 76.8%; in the test on NCI-H226 lung it was 77.8%; in the test with NCI-H322M lung, 84.9%; in the test with HOP-62 NSCLC, 64%; in the test on NCI-H460 lung, 89.9%; with HOP-92 NSCLC, 56.8%. Besides, the growth with NCI-H522 lung is 71.6%; in the test with A549/ATCC NSCLC, 75.4%; in the test on 786-0 renal it was 72.2%; with COLO 205 colon it was 93.1%.
For the compound `COc1ccc(NC(=O)CSc2nc3ccccc3c(=O)n2-c2ccccc2C(F)(F)F)c(OC)c1OC`, the growth is 102% in the test on NCI-H23 lung; 102% in the test with NCI-H226 lung; 116% with NCI-H322M lung; 78% with HOP-62 NSCLC; 99.4% in the test with NCI-H460 lung; 77.3% in the test on HOP-92 NSCLC. Moreover, the growth is 112% with NCI-H522 lung, 98.3% in the test with A549/ATCC NSCLC, 101% in the test with 786-0 renal and 102% in the test with COLO 205 colon.
As to `c1ccc2c(c1)Oc1ccccc1C2C1c2ccccc2Oc2ccccc21`, the growth is 90.6% in the test on NCI-H23 lung; 103% in the test with NCI-H226 lung; 94.1% in the test on NCI-H322M lung; 89.6% in the test with HOP-62 NSCLC; 95.9% in the test on NCI-H460 lung; 94.8% in the test with HOP-92 NSCLC. Also, the growth in the test on NCI-H522 lung is 87.6%; in the test with A549/ATCC NSCLC it was 88.3%; in the test on 786-0 renal it was 94.1%; in the test with COLO 205 colon it was 99.5%.
Regarding `CNC(=O)c1cc(Oc2ccc3c(c2)sc2nc(-c4ccc(Cl)cc4)cn23)ccn1`, the growth in the test on NCI-H23 lung is 72.6%; in the test on NCI-H226 lung it was 38.9%; in the test with NCI-H322M lung, 92.9%; with HOP-62 NSCLC it was 62.5%; with NCI-H460 lung it was 81.8%; in the test with HOP-92 NSCLC it was 76.8%. Besides, the growth in the test on NCI-H522 lung was 61.7%; in the test with A549/ATCC NSCLC, 79.4%; in the test with 786-0 renal it was 77.9%; with COLO 205 colon it was 114%.
As for `COc1cc(OC)c(C(=O)/C=C/c2cccc(C#N)c2)c(OC)c1`, the growth in the test with NCI-H23 lung is -7.14% (active); with NCI-H226 lung it was 3.93% (active); in the test on NCI-H322M lung, -1.49% (active); with HOP-62 NSCLC it was -9.93% (active); in the test with NCI-H460 lung it was 0.36% (active); in the test with HOP-92 NSCLC it was -5.88% (active). Moreover, the growth in the test with NCI-H522 lung is -25.9% (active); in the test with A549/ATCC NSCLC, 2.27% (active); in the test with 786-0 renal, 9.74% (active); with COLO 205 colon, -6.79% (active).
In the case of `Cc1cc(NC(=O)COC(=O)c2sc3cc(F)ccc3c2Cl)no1`, the growth with NCI-H23 lung is 108%; with NCI-H226 lung, 101%; with NCI-H322M lung, 112%; with HOP-62 NSCLC, 96.2%; in the test with NCI-H460 lung it was 116%; with HOP-92 NSCLC, 91.8%. For the same compound, the growth in the test with NCI-H522 lung is 99.3%; with A549/ATCC NSCLC, 103%; with 786-0 renal, 101%; with COLO 205 colon it was 104%.
As for `COc1ncc(-c2ccc3ncnc(Nc4cccc(Cl)c4)c3c2)cc1N(S(C)(=O)=O)S(C)(=O)=O`, the growth in the test with NCI-H23 lung was 71.5%; in the test on NCI-H226 lung it was 64.5%; in the test with NCI-H322M lung it was 17.4%; with HOP-62 NSCLC, 79.1%; in the test with NCI-H460 lung it was 62.3%; in the test on HOP-92 NSCLC, 7.62% (active). The growth with NCI-H522 lung is 52.2%; in the test on A549/ATCC NSCLC, 47.9%; in the test on 786-0 renal, 79.5%; in the test on COLO 205 colon, 77.1%.
On to `C[N+](C)(C)c1ccc(CC2c3ccccc3-c3ccccc32)cc1`, for which the growth is 78.5% in the test on NCI-H23 lung; 82.2% with NCI-H226 lung; 87.8% in the test with NCI-H322M lung; 38.9% with HOP-62 NSCLC; 87.3% in the test with NCI-H460 lung; 28.8% in the test with HOP-92 NSCLC. In addition, the growth in the test on NCI-H522 lung was 59.9%; in the test on A549/ATCC NSCLC, 62%; with 786-0 renal, 73.9%; with COLO 205 colon it was 59.8%.
Consider `COc1ccc(/C=C/C(=O)/C=C/c2cc3ccc(Cl)cc3[nH]c2=O)cc1`, for which the growth in the test with NCI-H23 lung was 81.1%; with NCI-H226 lung it was 81%; in the test with NCI-H322M lung, 97.2%; in the test with HOP-62 NSCLC, 85.3%; with NCI-H460 lung, 86.7%; with HOP-92 NSCLC it was 103%. In addition, the growth in the test with NCI-H522 lung was 82.3%; with A549/ATCC NSCLC it was 93.1%; in the test with 786-0 renal, 94.9%; in the test with COLO 205 colon, 90.5%.
Consider `COc1ccc(/C=C/C(=O)c2cc(OC)c(OC)c(OC)c2)cc1OCc1cn(Cc2ccc(F)cc2)nn1`, for which the growth in the test with NCI-H23 lung was 103%; in the test with NCI-H226 lung, 76.8%; in the test with NCI-H322M lung, 33.6%; in the test with HOP-62 NSCLC it was 4.52% (active); in the test on NCI-H460 lung, 95.8%; in the test on HOP-92 NSCLC, 55.9%. Also, the growth is 26.4% in the test on NCI-H522 lung, 29.7% with A549/ATCC NSCLC, 49.3% with 786-0 renal and 66.4% in the test with COLO 205 colon.
As for `C=CCn1c(C)nc2ccc(Nc3nc(Nc4ccc(F)cc4)nc4ccccc34)cc21`, the growth with NCI-H23 lung was 56%; with NCI-H226 lung it was 85.4%; in the test with NCI-H322M lung it was 85.5%; with HOP-62 NSCLC it was 75.9%; in the test on NCI-H460 lung, 63.4%; in the test with HOP-92 NSCLC, -0.386% (active). The growth in the test on NCI-H522 lung is 57.9%; in the test on A549/ATCC NSCLC it was 52.1%; in the test with 786-0 renal it was 76.7%; in the test with COLO 205 colon, 43.7%.
With `CCn1cc(C(=O)O)c(=O)c2cc(F)c(N3CCN(S(=O)(=O)c4c(C)cc(C)cc4C)CC3)cc21`, the growth in the test with NCI-H23 lung was 77.7%; in the test on NCI-H226 lung, 87.4%; in the test on NCI-H322M lung, 83.5%; in the test on HOP-62 NSCLC, 71.5%; in the test on NCI-H460 lung, 82.8%; with HOP-92 NSCLC it was 76.9%. In addition, the growth in the test on NCI-H522 lung was 86.5%; in the test on A549/ATCC NSCLC, 78%; with 786-0 renal, 102%; in the test with COLO 205 colon, 93.2%.
